Data taken from ChEMBL document CHEMBL3988442, “University of Dundee, Small-Polar-MMV Screening Library” (2021).
For some of these results: Results with a measured potency or affinity are listed apart.

What was measured:
Design in all cases: scale not given: direction of the effect not stated beside the values
[1] = target: Protein translocase subunit SecA (Escherichia coli (strain K12)) (UniProt P10408); assay: Assay to Identify E. coli SecA ATPase Inhibitors; format: functional; details: 30 µM
Sequence of Protein translocase subunit SecA (Escherichia coli (strain K12)) (P10408 whole entry): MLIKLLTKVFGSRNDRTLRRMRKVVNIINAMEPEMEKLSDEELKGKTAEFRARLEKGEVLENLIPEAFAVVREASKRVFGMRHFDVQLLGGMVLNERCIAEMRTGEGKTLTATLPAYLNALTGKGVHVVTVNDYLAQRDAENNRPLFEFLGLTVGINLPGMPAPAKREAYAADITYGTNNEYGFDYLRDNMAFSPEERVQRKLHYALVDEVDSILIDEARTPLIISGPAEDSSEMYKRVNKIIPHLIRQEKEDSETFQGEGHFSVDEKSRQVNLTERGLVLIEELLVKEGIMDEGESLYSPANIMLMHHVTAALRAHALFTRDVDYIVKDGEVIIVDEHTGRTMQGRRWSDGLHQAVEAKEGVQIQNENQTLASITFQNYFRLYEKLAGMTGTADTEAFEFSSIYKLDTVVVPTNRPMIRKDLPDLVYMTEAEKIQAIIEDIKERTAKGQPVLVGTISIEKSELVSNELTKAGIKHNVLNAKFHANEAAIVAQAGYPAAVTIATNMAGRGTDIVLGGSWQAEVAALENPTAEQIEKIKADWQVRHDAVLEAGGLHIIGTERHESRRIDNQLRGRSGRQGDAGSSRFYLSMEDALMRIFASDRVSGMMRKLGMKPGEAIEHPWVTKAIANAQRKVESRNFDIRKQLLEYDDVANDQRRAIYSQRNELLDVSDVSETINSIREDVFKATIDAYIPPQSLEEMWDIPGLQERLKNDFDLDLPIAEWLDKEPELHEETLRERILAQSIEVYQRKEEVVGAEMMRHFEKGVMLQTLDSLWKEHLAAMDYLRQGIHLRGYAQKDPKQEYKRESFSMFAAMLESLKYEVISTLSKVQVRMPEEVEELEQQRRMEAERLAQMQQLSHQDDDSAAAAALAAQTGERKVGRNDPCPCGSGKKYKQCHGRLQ

[2] = target: T1, Ubiquitin-activating enzyme e1, putative (Leishmania donovani (strain BPK282A1)) (UniProt E9BSI1); assay: Leishmania donovani Ubiquitin Activating Enzyme (LdE1); format: functional; details: 30 µM
T1 sequence (whole entry): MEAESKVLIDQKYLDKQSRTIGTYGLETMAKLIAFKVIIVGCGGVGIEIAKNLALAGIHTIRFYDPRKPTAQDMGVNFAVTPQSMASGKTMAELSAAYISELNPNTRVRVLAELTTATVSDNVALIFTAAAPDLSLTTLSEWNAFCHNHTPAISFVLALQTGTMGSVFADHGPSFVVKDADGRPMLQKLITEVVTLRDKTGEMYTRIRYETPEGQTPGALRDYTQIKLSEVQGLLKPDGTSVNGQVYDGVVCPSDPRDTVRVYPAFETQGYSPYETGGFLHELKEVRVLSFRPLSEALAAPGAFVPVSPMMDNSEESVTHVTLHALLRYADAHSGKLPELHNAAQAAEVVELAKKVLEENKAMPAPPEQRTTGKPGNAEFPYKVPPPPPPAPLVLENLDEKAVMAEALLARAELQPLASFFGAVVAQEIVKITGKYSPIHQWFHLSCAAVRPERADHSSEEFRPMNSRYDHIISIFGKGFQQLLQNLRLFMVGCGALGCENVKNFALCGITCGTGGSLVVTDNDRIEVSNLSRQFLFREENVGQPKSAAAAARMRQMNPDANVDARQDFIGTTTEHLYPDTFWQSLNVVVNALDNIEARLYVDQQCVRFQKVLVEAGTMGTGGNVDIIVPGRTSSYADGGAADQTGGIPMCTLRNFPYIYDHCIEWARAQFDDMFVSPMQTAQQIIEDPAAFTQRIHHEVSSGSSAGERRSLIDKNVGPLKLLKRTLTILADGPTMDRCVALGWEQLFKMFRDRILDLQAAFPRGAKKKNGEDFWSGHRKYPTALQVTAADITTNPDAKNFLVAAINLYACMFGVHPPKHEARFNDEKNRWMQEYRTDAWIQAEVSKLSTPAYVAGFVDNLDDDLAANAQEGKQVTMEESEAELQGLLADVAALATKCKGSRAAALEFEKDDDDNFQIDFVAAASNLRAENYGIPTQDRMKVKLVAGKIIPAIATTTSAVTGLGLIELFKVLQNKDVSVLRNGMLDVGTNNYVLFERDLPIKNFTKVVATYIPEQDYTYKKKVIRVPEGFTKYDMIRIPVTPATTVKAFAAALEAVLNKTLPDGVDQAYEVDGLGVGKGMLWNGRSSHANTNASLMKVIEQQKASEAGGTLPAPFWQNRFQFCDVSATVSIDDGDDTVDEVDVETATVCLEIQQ

[3] = target: AMP-activated protein kinase, AMPK (Homo sapiens) (UniProt P54646+O43741+P54619+Q9UGJ0+Q9Y478+Q13131+Q9UGI9); assay: AMP-dependent Kinase enzyme assay. An in vitro enzyme assay that detects ADP turnover that is directly proportional to AMPK activity. This uses naive AMPK that is activated during the assay with MK-8722; format: functional; details: 30 µM
[4] = target: Sialic acid-binding Ig-like lectin 9 (Homo sapiens) (UniProt Q9Y336); assay: Hs-Siglec9 ALPHAscreen SOP 20170721; details: 10 µM
Sequence of Sialic acid-binding Ig-like lectin 9 (Homo sapiens) (Q9Y336 whole entry): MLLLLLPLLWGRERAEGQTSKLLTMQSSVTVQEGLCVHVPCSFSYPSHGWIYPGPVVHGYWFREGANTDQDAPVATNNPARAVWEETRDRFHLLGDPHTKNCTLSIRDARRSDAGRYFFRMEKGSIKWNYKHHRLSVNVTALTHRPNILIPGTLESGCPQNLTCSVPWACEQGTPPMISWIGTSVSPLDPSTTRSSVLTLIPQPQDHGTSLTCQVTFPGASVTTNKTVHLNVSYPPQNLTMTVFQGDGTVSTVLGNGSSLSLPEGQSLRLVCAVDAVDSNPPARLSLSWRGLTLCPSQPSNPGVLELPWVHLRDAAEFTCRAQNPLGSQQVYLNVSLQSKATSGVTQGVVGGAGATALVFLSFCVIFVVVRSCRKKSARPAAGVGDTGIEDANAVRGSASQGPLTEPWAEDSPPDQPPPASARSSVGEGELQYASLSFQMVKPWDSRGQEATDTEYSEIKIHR

[5] = tested on: Trypanosoma cruzi; assay: Trypanosoma cruzi phosphomannomutase and mannose-1-phosphate guanylyltransferase assay; format: functional; details: 10 µM
[6] = target: T2, Arginase-2, mitochondrial (Homo sapiens) (UniProt P78540); assay: in vitro enzyme assay to detect the production of urea directly proportional to the activity of Arginase II; format: functional; details: 33.3 µM; further: in the data most compounds retested in dose-response had high values
T2 sequence (whole entry): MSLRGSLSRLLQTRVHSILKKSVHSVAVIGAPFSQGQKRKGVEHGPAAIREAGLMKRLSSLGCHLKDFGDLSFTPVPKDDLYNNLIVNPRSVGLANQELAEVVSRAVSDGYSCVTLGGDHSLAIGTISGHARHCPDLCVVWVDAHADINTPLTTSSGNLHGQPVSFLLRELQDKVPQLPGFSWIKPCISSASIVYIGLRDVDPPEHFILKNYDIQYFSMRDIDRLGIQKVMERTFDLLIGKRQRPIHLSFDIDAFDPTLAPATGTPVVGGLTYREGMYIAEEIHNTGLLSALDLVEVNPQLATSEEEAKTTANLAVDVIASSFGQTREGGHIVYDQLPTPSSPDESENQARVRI

[7] = target: T3, Proteasome subunit beta (Trypanosoma cruzi) (UniProt O96673); assay: Trypanosoma cruzi proteasome chymotrypsin-like activity (TcProtChymo) assay.; further: in the data most compounds retested in dose-response had high values; format: functional; details: 9.37 µM
T3 sequence (whole entry): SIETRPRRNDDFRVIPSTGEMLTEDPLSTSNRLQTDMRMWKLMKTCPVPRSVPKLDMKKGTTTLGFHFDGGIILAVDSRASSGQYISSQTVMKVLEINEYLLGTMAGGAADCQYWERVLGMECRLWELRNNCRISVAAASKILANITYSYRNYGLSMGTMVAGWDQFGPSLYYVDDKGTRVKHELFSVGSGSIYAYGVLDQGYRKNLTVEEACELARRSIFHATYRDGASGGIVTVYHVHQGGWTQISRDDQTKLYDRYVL

[8] = species: Homo sapiens; assay: To identify inhibition of the IFN signalling (Jak-Stat) pathway via expression of an eGFP reporter gene under the control of an IFN-stimulated response element (ISRE) containing MxA promoter.; format: functional; details: 30 µM
[9] = target: T4, Tyrosyl-tRNA synthetase, putative (Trypanosoma cruzi (strain CL Brener)) (UniProt Q4DSP6); assay: Trypanosoma cruzi tyrosyl tRNA synthetase (TcYRS) _High Tyrosine SOP; format: functional; details: 30 µM; further: in the data most compounds retested in dose-response had high values
T4 sequence (whole entry): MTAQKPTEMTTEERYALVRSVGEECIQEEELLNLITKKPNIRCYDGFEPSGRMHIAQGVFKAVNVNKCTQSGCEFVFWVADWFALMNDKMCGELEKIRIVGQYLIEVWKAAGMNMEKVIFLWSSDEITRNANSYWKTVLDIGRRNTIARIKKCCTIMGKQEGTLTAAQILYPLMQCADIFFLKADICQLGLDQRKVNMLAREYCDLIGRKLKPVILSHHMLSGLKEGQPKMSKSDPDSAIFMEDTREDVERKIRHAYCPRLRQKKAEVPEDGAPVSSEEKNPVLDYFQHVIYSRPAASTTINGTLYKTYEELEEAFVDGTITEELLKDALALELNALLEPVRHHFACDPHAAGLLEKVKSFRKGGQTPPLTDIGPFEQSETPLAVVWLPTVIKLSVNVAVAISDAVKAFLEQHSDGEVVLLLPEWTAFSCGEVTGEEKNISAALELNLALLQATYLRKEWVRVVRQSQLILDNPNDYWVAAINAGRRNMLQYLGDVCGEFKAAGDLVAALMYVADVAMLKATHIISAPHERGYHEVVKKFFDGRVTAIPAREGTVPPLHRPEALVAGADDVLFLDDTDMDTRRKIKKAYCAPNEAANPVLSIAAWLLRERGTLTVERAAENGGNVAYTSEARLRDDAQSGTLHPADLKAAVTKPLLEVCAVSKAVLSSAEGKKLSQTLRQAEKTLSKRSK

[10] = target: T4, Tyrosyl-tRNA synthetase, putative (Trypanosoma cruzi (strain CL Brener)); assay: Trypanosoma cruzi tyrosyl tRNA synthetase (TcYRS) SOP; format: functional; details: 30 µM
[11] = target: Chromo domain-containing protein 1 (Saccharomyces cerevisiae (strain ATCC 204508 / S288c) (Baker's yeast)) (UniProt P32657); assay: ScCHD-1 Enzyme Inhibition Assay; format: functional; details: 30 µM; further: in the data most compounds retested in dose-response had high values
Sequence of Chromo domain-containing protein 1 (Saccharomyces cerevisiae (strain ATCC 204508 / S288c) (Baker's yeast)) (P32657 whole entry, the tested form may be a part): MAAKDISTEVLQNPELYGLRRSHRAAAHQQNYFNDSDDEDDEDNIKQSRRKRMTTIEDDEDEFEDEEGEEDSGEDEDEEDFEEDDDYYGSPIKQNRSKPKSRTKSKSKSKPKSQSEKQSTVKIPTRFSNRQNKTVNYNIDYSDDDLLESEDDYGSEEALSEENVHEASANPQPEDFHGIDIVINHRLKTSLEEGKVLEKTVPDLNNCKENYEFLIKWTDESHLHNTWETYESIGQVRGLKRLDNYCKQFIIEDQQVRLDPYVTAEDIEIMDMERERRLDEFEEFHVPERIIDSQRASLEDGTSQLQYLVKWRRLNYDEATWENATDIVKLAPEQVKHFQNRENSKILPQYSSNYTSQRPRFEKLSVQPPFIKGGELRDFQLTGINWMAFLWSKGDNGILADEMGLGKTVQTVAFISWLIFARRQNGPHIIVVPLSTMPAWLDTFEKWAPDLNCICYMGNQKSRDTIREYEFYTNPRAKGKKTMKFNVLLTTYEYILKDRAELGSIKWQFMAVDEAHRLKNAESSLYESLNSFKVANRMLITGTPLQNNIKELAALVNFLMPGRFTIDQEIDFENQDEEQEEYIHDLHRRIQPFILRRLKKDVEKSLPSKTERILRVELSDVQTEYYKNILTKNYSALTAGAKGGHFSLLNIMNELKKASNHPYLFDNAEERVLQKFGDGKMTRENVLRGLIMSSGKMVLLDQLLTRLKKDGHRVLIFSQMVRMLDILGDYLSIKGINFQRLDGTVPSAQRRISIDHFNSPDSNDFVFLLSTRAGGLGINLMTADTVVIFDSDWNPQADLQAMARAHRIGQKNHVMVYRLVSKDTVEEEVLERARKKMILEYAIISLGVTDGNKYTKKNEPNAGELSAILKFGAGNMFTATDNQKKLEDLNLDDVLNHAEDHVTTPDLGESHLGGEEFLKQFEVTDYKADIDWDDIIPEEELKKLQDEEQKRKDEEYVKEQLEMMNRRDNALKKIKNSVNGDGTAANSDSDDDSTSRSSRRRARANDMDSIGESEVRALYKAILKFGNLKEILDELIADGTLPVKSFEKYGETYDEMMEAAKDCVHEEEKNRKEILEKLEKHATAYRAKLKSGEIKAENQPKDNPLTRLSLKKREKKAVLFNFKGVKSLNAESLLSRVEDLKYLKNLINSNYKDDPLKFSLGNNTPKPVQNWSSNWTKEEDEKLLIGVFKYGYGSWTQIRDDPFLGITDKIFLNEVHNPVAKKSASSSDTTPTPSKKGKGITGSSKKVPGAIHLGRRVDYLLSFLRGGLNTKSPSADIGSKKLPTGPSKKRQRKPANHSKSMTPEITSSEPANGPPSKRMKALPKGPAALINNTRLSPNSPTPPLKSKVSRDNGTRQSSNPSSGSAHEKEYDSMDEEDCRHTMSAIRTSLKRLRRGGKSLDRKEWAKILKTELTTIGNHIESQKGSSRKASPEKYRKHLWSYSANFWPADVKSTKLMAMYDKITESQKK

Compound	Percent Effect [1]	Percent Effect [2]	Percent Effect [3]	Percent Effect [4]	Percent Effect [5]	Percent Effect [6]	Percent Effect [7]	Percent Effect [8]	Percent Effect [9]	Percent Effect [10]	Percent Effect [11]
O=C(NC[C@]12COC[C@H]1CN(Cc1nccs1)C2)c1ccccc1	-4.56%	17.3%	-62.1%	6.67%	3.34%	-6.87%	15.7%	4.15%	2.12%	7.69%	-9.52%
COc1c(C2CCCN2C(=O)c2ccc3cc[nH]c3c2)c(C)nn1C (stereo not given)	-4%	18.2%	1.47%	-0.102%	7.93%	-4.42%	7.68%	3.62%	4.76%	14.1%	-21.5%
CC(=O)N1CC(Cc2nccc3ccn(C)c23)C1	-2.79%	24%	0.304%	-7.93%	1.18%	3.96%	22.6%	1.82%	1.06%	16.7%	-6.59%
Cc1nc(NCc2cccnc2)c2c(n1)c(C)nn2C	0.594%	7.79%	5.87%	8.94%	2.85%	-12.4%	7.99%	31%	6.45%	18.5%	-2.21%
CN(Cc1ccc2c(c1)OCO2)Cc1nc2c(cnn2C)c(=O)[nH]1	-3.58%	5.26%	0.733%	-4.42%	0.467%	-4.32%	-0.592%	4.07%	8.37%	6.17%	-3.9%
